Measured values: PubChem BioAssay
A number with no mark means an inactive call. How the calls were made is not given here.

Biological target: Pantothenate synthetase (Mycobacterium tuberculosis (strain ATCC 25618 / H37Rv)) (UniProt P9WIL5)
Experiment: Recombinant Mtb pantothenate synthetase (PanC) inhibitors, coupled enzyme, confirmatory (AID 375);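 further: 0% = full reaction with vehicle and 100% = no enzyme background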
Details: coupled enzyme assay; at 10 µM, stronger effect = higher value

Sequence of Pantothenate synthetase (Mycobacterium tuberculosis (strain ATCC 25618 / H37Rv)) (P9WIL5 whole entry, looked up): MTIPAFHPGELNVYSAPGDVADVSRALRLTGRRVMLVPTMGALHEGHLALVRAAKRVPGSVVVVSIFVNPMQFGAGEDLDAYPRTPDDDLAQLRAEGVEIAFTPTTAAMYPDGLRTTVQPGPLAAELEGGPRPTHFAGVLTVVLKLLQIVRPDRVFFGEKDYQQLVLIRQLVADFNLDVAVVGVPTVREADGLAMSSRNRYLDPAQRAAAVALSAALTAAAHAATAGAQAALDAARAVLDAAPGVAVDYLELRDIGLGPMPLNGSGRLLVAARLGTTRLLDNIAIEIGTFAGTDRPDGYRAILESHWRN

O=C(NC1CCCC1)c1c[nH]c2ccc(F)cc2c1=O and COc1ccc(Cl)cc1C(=O)NCCc1ccc(S(=O)(=O)NC(=O)NC2CCCCC2)cc1 are the same in inhibition: 0% for the first, 0% for the second.

O=C(C1CCN(c2nnc(-n3cccc3)s2)CC1)N1CCOCC1 and O=C(O)C1CC=CCC1C(=O)Nc1cccc(C(=O)N2CCCCC2)c1 (centres undefined) are the same in inhibition: 0% for the first, 0% for the second.

First: CC1CCN(c2oc(-c3cccc4ccccc34)nc2C#N)CC1
Second: COc1cccc2cc(C(=O)N3CCc4ccccc43)c(=O)oc12
The inhibition of the first is lower: 0% for the first, 1% for the second.

NC(=O)COC(=O)CNC(=O)c1ccc(Cl)cc1 and CC(NC(=O)COc1ccc(Br)cc1)C(=O)O (centres undefined) are the same in inhibition: 0% for the first, 0% for the second.

First: CCCCn1c(NCCC)nc2c1c(=O)[nH]c(=O)n2C
Second: CCCCCCn1c(CN2CCCC(C)C2)nc2c1c(=O)n(C)c(=O)n2C (centres undefined)
The inhibition of the first is lower: 0% for the first, 6% for the second.

CNCCCC12CCC(c3ccccc31)c1ccccc12 and Cc1nc(/N=C(\N)Nc2ccccc2)nc2ccccc12 are the same in inhibition: 0% for the first, 0% for the second.

Going from CCOC(=O)CN(C(=O)CSc1nnc(-c2ccncc2)n1CCCN(C)C)c1ccccc1 to Cc1cc(C(=O)CSc2nc3ccccc3n2CCC#N)c(C)n1Cc1cccs1, the inhibition falls from 11% to 0%.

First: CC1=C(C(=O)OC(C)C)C(C2CC=CCC2)NC(=O)N1 (centres undefined)
Second: CC(C)OC(=O)C(C)(C)Oc1ccc(C(=O)c2ccc(Cl)cc2)cc1
The inhibition of the first is higher: 6% for the first, 0% for the second.

Compared with COC(=O)c1ccccc1NC(=O)C1CCN(S(=O)(=O)c2cc(C)ccc2OC)CC1, O=C(CCCN1C(=O)c2ccccc2C1=O)Oc1ccc(F)cc1 is higher in inhibition: 0% for the first, 1% for the second.

CC1(C)NC(=O)N(CN2C(=O)NC(C)(C)C2=O)C1=O and CC1CC(C)CN(CCCNC(=O)c2ccc3c(c2)NC(=O)C(N2CCCCC2)S3)C1 (centres undefined) are the same in inhibition: 0% for the first, 0% for the second.

CCCOc1ccc(OCCSc2ncccn2)cc1 and CC(=O)c1n[nH]nc1NC(=O)c1ccccc1 are the same in inhibition: 0% for the first, 0% for the second.

Going from O=C(O)C1CC(=O)N(Cc2ccccc2)C1 (centres undefined) to CC1CCc2c(sc3c2C2=NS(=O)(=O)CCN2C=N3)C1 (centres undefined), the inhibition rises from 1% to 2%.
